Assay outcomes: PubChem BioAssay, National Center for Advancing Translational Sciences (NCATS)
Hits are enriched below; roughly 1.3% of the tested compounds scored in any of these assays.
RE007 growth inh – qHTS Assay for Inhibitors of the HIV-1 protein Vpr | S. pombe RE007 Vpr strain, BacTiter-Glo ATP luminescence, 24 h | Potency, µM (highest dose often 92.2 µM), for inactives: top-dose activity change, negative = less growth, hits mostly inhibitors | hit rate 0.21% among 360,000 | AID 651644, 2012; active means well fitted falling curve with a large enough effect; inconclusive means small, poorly fitted or top-dose-only effect; inactive means no such curve, though single readings can be large or run the other way; further: nearly all actives have a fitted effect of over 50% in size
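Fission yeast strain RE007, carrying one chromosomally integrated HIV-1 vpr copy, was seeded at OD 0.01 in PMG+AL medium with 23 nL pinned compound. After 24 h at 30 °C and 99% humidity, viability was read by BacTiter-Glo luminescence.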
VACV mCherry inh – qHTS for Stage-Specific Inhibitors of Vaccinia Orthopoxvirus: mCherry Reporter Primary qHTS. Vaccinia virus mCherry reporter infection, fluorescence. Potency, µM (titrated, usually from 36.5 µM), for inactives: at the top dose activity change, negative = inhibition, actives largely listed as inhibitors. hit rate 0.63% among 310,000. AID 720579, 2013; calls by dose curve; tested in A549 cells; further: nearly all actives have a fitted effect of over 35% in size
AMA1 RON2 block – qHTS for Inhibitors of AMA1-RON; Towards Development of Antimalarial Drug Lead: Primary Screen. AlphaScreen AMA1-biotinylated RON2 peptide binding. hit rate 0.2% among 360,000. Plasmodium falciparum AMA1 (3D7) - RON2 peptide interaction. Potency, µM (series often up to 58.2 µM), inactives show top-dose activity change, negative = inhibition, hits mostly inhibitors;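 further: 0% = vehicle wells and -100% = peptide control; nearly all actives have a fitted effect of over 45% in size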
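AMA1 (3D7) with his tag at 25 nM final met compounds first, then biotinylated RON2 peptide at 25 nM; detection used donor plus acceptor beads, 10 µg/mL apiece, read by AlphaScreen after 30 min at room temperature.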
LmPK inh – qHTS Assay for Inhibitors of Leishmania Mexicana Pyruvate Kinase (LmPK) | hit rate 0.37% among 290,000 | Q27686 | AID 1721, 2009 | purified LmPK, Kinase-Glo ATP luminescence, 1 h | Potency, µM (titrated, usually from 57.5 µM), for inactives: top-dose activity change, negative = inhibition, most hits filed as inhibitors
Target sequence (Q27686 whole entry, looked up): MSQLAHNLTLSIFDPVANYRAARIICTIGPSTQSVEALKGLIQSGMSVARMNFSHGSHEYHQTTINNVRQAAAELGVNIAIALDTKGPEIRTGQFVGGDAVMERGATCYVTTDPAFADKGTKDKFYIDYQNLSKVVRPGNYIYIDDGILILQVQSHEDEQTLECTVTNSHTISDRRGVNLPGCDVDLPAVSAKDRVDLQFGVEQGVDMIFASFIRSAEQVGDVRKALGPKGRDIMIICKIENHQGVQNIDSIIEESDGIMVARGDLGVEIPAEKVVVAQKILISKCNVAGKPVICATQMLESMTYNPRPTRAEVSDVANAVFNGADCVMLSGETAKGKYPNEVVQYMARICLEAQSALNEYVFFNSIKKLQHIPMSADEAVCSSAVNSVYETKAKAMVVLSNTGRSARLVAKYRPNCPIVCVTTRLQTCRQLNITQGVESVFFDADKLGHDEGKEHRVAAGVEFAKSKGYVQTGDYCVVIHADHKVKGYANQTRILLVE
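0.1 nM LmPK, 0.5 mM PEP, 0.1 mM ADP; 50 mM imidazole pH 7.2, 7 mM MgCl2, 50 mM KCl; 1 h RT. Kinase-Glo luminescence readout, normalized to no-enzyme (full inhibition) and uninhibited wells.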
VACV Venus inh – qHTS for Stage-Specific Inhibitors of Vaccinia Orthopoxvirus: Venus Reporter Primary qHTS. Vaccinia virus Venus reporter expression, fluorescence. Potency, µM (top dose mostly 36.5 µM), without a hit: at the highest dose activity change, negative = inhibition, usual class: inhibitors. hit rate 0.46% among 330,000. AID 720580, 2013; calls by dose curve; tested in A549 cells; further: nearly all actives have a fitted effect of over 30% in size
TbPYK inhibitor – qHTS of Trypanosoma Brucei Inhibitors | pyruvate kinase (Trypanosoma brucei), Q57TT1 | TbPYK enzyme, Kinase-Glo Plus ATP luminescence, 45 min | Potency, µM (series often up to 76.8 µM), for the others: at the highest dose activity, negative = inhibition, hits mostly inhibitors | hit rate 0.12% among 410,000; further: nearly all actives have a fitted effect of over 50% in size
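Assay buffer: 50 mM TEA pH 7.2, 100 mM KCl, 10 mM MgCl2, 0.05% BSA, 0.01% Tween-20. Pyruvate kinase from T. brucei plus substrate met compound, then ADP (130 uM final). Luminescence was read post 45 min RT.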
* = called active by the depositor. Unless noted, the call rests on the fitted dose curve; in most records, active means well fitted curve in the direction sought with a large enough effect; inconclusive means small, poorly fitted or top-dose-only effect, or another doubt; inactive means no such curve, though single readings can be large; an effect the other way counts as inactive or inconclusive. Unless noted, on the % scale 0 is the no-effect control and ±100 the full control effect; potency means the concentration at half of the fitted maximal effect.

Screening O=[N+]([O-])c1cc(Cl)ccc1NCCc1ccccn1 returned RE007 growth inh -11%, VACV mCherry inh 7%, AMA1 RON2 block 22µM*, LmPK inh 3%, VACV Venus inh -9% and TbPYK inhibitor 1%.
For Cc1ccc(NC(=O)CN(C)Cc2cccs2)cc1Cl the results were RE007 growth inh -17%, VACV mCherry inh -3%, AMA1 RON2 block -15%, LmPK inh 1%, VACV Venus inh -2% and TbPYK inhibitor -2%.
COc1ccc(-c2cc(CNS(=O)(=O)c3ccc(NC(C)=O)cc3)on2)cc1 was read as RE007 growth inh -11%, VACV mCherry inh inactive, AMA1 RON2 block 17%, LmPK inh -3%, VACV Venus inh 1% and TbPYK inhibitor -1%.
For CCN(CC)C(=O)CSc1nc(N)c(C(=O)Nc2ccc(OC)cc2)s1 the results were RE007 growth inh 1%, VACV mCherry inh 13µM*, AMA1 RON2 block -9%, LmPK inh 0%, VACV Venus inh inconclusive and TbPYK inhibitor -4%.
Screening Cc1ccsc1C(=O)OCc1csc(-c2ccccc2)n1 returned RE007 growth inh -13%, AMA1 RON2 block 151%, LmPK inh 16µM*, VACV Venus inh -10% and TbPYK inhibitor -23%.
`Oc1ccccc1N=N/C(=N/Nc1ccccc1O)c1ccccc1` gave RE007 growth inh -5%, VACV mCherry inh inconclusive, AMA1 RON2 block 9%, VACV Venus inh 4% and TbPYK inhibitor -5%.
`CCOc1ccc(CCN2C(=S)N([C@@H](CC(C)C)CN3CCCC3CN3C(=S)NC[C@@H]3Cc3ccc(O)cc3)C[C@@H]2Cc2ccc(O)cc2)cc1` (some centres undefined) gave RE007 growth inh -16%, VACV mCherry inh inconclusive, AMA1 RON2 block 11%, VACV Venus inh 10µM* and TbPYK inhibitor 3%.
`Cc1[nH]nc2ccc(-c3cncc(OC[C@@H](N)Cc4c[nH]c5ccccc45)c3)cc12` gave RE007 growth inh 11%, VACV mCherry inh inconclusive, AMA1 RON2 block -22%, VACV Venus inh 0.89µM* and TbPYK inhibitor -5%.
COCCCNc1ncnc2sc(C(=O)N3CCOCC3)c(C)c12 was read as VACV mCherry inh -16% and VACV Venus inh -4%.
`CCN(CC)C(=O)c1ccc(NC(=O)c2cccc(F)c2)cc1` gave RE007 growth inh 4%, AMA1 RON2 block -8%, LmPK inh 28µM* and TbPYK inhibitor -9%.
COc1cc(=O)n2c(c1C(=O)N(C)Cc1ccsc1)CCN(Cc1c(C)nc3sccn13)CC2 was read as VACV mCherry inh inactive and VACV Venus inh -14%.
For CCOC(=O)c1[nH]c2ccc(C)cc2c1N the results were RE007 growth inh -2%, AMA1 RON2 block -5%, LmPK inh 13µM* and TbPYK inhibitor -23%.
CC1(C)N=C(N)N=C(N)N1c1ccc(CCCCc2ccccc2)cc1 was read as RE007 growth inh 23%, VACV mCherry inh 3.2µM*, AMA1 RON2 block -3%, VACV Venus inh inconclusive and TbPYK inhibitor 0%.
Screening CCCCC1(CCCC)C(=O)NC(=Nc2cccc(C)c2)NC1=O returned RE007 growth inh -17%, VACV mCherry inh inconclusive, AMA1 RON2 block 52%, LmPK inh 3%, VACV Venus inh 10µM* and TbPYK inhibitor -1%.
Screening Cc1ccc(Cl)cc1N1CCN(C(=O)C2CCN(Cc3nc(-c4cccc(Cl)c4)oc3C)CC2)CC1 returned VACV mCherry inh -21%, VACV Venus inh inconclusive and TbPYK inhibitor -6%.
For O=P(CCCCCCCCCP(=O)(c1ccccc1)c1ccccc1)(c1ccccc1)c1ccccc1 the results were RE007 growth inh 32%, VACV mCherry inh inconclusive, AMA1 RON2 block -6%, LmPK inh 6%, VACV Venus inh 16µM* and TbPYK inhibitor 3%.
`O=C(Nc1ccc(F)cc1)Nc1cc(OCC(F)(F)F)cc(OCC(F)(F)F)c1` gave RE007 growth inh -14%, VACV mCherry inh 10µM*, AMA1 RON2 block 10%, LmPK inh 7%, VACV Venus inh inconclusive and TbPYK inhibitor 2%.
`COc1ccc(C(=O)NCC(=O)OCC(=O)c2cccc3ccccc23)cc1` gave VACV mCherry inh 14% and VACV Venus inh -3%.
N#Cc1ccc(NCCc2ccccn2)c([N+](=O)[O-])c1 was read as RE007 growth inh -10%, AMA1 RON2 block -2%, LmPK inh -5% and TbPYK inhibitor 0%.
`Cc1c(C(=O)N2CCCC(C)C2)sc2ncnc(NCCN3CCCCC3)c12` (centres undefined) gave VACV mCherry inh -23% and VACV Venus inh -11%.
COCc1ccc(C(=O)N2CCOc3c(cc(-c4cc(C)c5cccc(OC)c5n4)cc3OC)C2)o1 was read as VACV mCherry inh -16% and VACV Venus inh -8%.
O=C1CC(N2CCC(O)CC2)C(=O)N1c1ccc(Br)cc1 (centres undefined) was read as RE007 growth inh inconclusive, AMA1 RON2 block 10%, LmPK inh 0%, VACV Venus inh -3% and TbPYK inhibitor -6%.
`CCOc1ccc(-c2oc3cc(Cl)ccc3c(=O)c2O)cc1OC` gave VACV mCherry inh 28µM*, VACV Venus inh -24% and TbPYK inhibitor -9%.
For O=c1oc2ccccc2cc1-c1cn2cc(Cc3ccc(Cl)cc3)sc2n1 the results were VACV mCherry inh -26%, VACV Venus inh -22% and TbPYK inhibitor 1%.
